Measurements taken from PubChem BioAssay AID1159580 (chemical genetic matrix, 2015).
Out of some 5,500 compounds screened, about 2,000 (36%) were called active. About 18% were inconclusive and are not listed. No stated cut-off is given here; in the data, active means normalized growth mostly below about 0.91 (no sharp cut-off); inconclusive means no clear call, values can overlap the other calls; inactive means mostly above about 0.92. This is one part of the list.

Experiment: chemical genetic growth profiling, strain panel (AID 1159580);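 further: tested at 20 µM; growth read once vehicle control cultures reached saturation at 30 °C; 1 = growth at the plate median or of vehicle wells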
Conditions: growth OD
[1] = S. cerevisiae deletion strains, locus YAL013W, strain DEP1, stronger effect = lower value
[2] = S. cerevisiae deletion strains, locus YBR229C, strain ROT2, stronger effect = lower value
[3] = S. cerevisiae deletion strains, locus YDL101C, strain DUN1, stronger effect = lower value
[4] = S. cerevisiae deletion strains, locus YDL134C, strain PPH21, stronger effect = lower value
[5] = S. cerevisiae deletion strains, locus YDR150W, strain NUM1, stronger effect = lower value
[6] = S. cerevisiae deletion strains, locus YEL061C, strain CIN8, stronger effect = lower value
[7] = S. cerevisiae deletion strains, locus YGR078C, strain PAC10, stronger effect = lower value
[8] = S. cerevisiae deletion strains, locus YGR229C, strain SMI1, stronger effect = lower value
[9] = S. cerevisiae deletion strains, locus YHR030C, strain SLT2, stronger effect = lower value
[10] = S. cerevisiae deletion strains, locus YHR087W, strain rtc3, stronger effect = lower value
[11] = S. cerevisiae deletion strains, locus YJR043C, strain POL32, stronger effect = lower value
[12] = S. cerevisiae deletion strains, locus YJR075W, strain HOC1, stronger effect = lower value
[13] = S. cerevisiae deletion strains, locus YLR039C, strain RIC1, stronger effect = lower value
[14] = S. cerevisiae deletion strains, locus YLR058C, strain SHM2 (second series), stronger effect = lower value
[15] = S. cerevisiae deletion strains, locus YLR085C, strain ARP6, stronger effect = lower value
[16] = S. cerevisiae deletion strains, locus YLR262C, strain YPT6, stronger effect = lower value
[17] = S. cerevisiae deletion strains, locus YML094W, strain GIM5, stronger effect = lower value
[18] = S. cerevisiae deletion strains, locus YMR219W, strain ESC1, stronger effect = lower value
[19] = S. cerevisiae deletion strains, locus YMR263W, strain SAP30, stronger effect = lower value
[20] = S. cerevisiae deletion strains, locus YNL128W, strain TEP1, stronger effect = lower value
[21] = S. cerevisiae deletion strains, locus YNL153C, strain GIM3, stronger effect = lower value
[22] = S. cerevisiae deletion strains, locus YNL298W, strain CLA4 (second series), stronger effect = lower value
[23] = S. cerevisiae deletion strains, locus YNL322C, strain KRE1, stronger effect = lower value
[24] = S. cerevisiae deletion strains, locus YNR030W, strain Alg12, stronger effect = lower value
[25] = S. cerevisiae deletion strains, locus YOL006C, strain TOP1, stronger effect = lower value
[26] = S. cerevisiae deletion strains, locus YPL055C, strain LGE1, stronger effect = lower value
[27] = S. cerevisiae deletion strains, locus YPL241C, strain CIN2, stronger effect = lower value
[28] = S. cerevisiae deletion strains, locus YPR135W, strain CTF4, stronger effect = lower value
[29] = S. cerevisiae strains, strain wild type, stronger effect = lower value
[30] = S. cerevisiae deletion strains, locus YKL190W, strain CNB1, stronger effect = lower value

Measured: normalized growth

CCCCCc1ccc(C(=O)O/N=C\c2c(Cl)cccc2Cl)cc1
active: [6] 0.902 | [8] 0.929 | [21] 0.92
inactive: [1] 0.966 | [2] 0.941 | S. cerevisiae deletion strains, locus YCL061C, strain MRC1, stronger effect = lower value 0.933 | [3] 1.01 | [4] 0.936 | [5] 1.01 | [7] 0.959 | [9] 1.01 | [10] 0.939 | [11] 0.962 | [12] 0.982 | [13] 0.84 | [14] 0.943 | [15] 0.943 | [16] 0.82 | [17] 0.98 | [18] 0.95 | [19] 1.03 | [20] 0.962 | [22] 0.969 | [23] 0.947 | [24] 0.958 | [25] 0.796 | [26] 0.943 | [27] 0.963 | [28] 1.07 | [29] 0.919

O=[N+]([O-])c1cnc(Sc2n[nH]c(-c3cccs3)n2)s1
inactive: [8] 0.974
active: [1] 0.488 | [2] 0.258 | [3] 0.23 | [5] 0.347 | [6] 0.612 | [7] 0.214 | [9] 0.312 | [10] 0.377 | [11] 0.602 | [12] 0.224 | [30] 0.715 | [13] 0.426 | [14] 0.404 | [15] 0.152 | [16] 0.596 | [17] 0.573 | [18] 0.35 | [19] 0.194 | [20] 0.876 | [21] 0.215 | [22] 0.352 | [23] 0.927 | [24] 0.508 | [26] 0.126 | [27] 0.36 | [28] 0.319

N[C@H](C(=O)O)[C@@H]1CC(Cl)=NO1
inactive: S. cerevisiae deletion strains, locus YMR307W, strain GAS1, stronger effect = lower value 0.671 | S. cerevisiae deletion strains, locus YOL012C, strain htz1 0.224
active: [1] 0.796 | S. cerevisiae deletion strains, locus YBR021W, strain FUR4, stronger effect = lower value 1.27 [resistant] | [2] 0.629 | S. cerevisiae deletion strains, locus YCL029C, strain bik1, stronger effect = lower value 0.258 | S. cerevisiae deletion strains, locus YDL035C, strain GPR1, stronger effect = lower value 0.321 | S. cerevisiae deletion strains, locus YDL074C, strain BRE1, stronger effect = lower value 0.48 | [3] 0.23 | [4] 0.355 | S. cerevisiae deletion strains, locus YDL185W, strain tfp1, stronger effect = lower value 0.149 | S. cerevisiae deletion strains, locus YDL192W, strain arf1, stronger effect = lower value 0.24 | S. cerevisiae deletion strains, locus YDR101C, strain arx1, stronger effect = lower value 0.287 | [5] 0.605 | S. cerevisiae deletion strains, locus YDR162C, strain NBP2, stronger effect = lower value 0.318 | S. cerevisiae deletion strains, locus YDR318W, strain mcm21, stronger effect = lower value 0.199 | S. cerevisiae deletion strains, locus YDR388W, stronger effect = lower value 0.191 | S. cerevisiae deletion strains, locus YDR502C, strain sam2, stronger effect = lower value 0.2 | [6] 0.409 | S. cerevisiae deletion strains, locus YER110C, stronger effect = lower value 0.451 | S. cerevisiae deletion strains, locus YER155C, strain BEM2, stronger effect = lower value 0.464 | S. cerevisiae deletion strains, locus YER167W, strain BCK2, stronger effect = lower value 0.288 | S. cerevisiae deletion strains, locus YGL078C, strain dbp3, stronger effect = lower value 0.238 | S. cerevisiae deletion strains, locus YGL086W, strain mad1, stronger effect = lower value 0.267 | S. cerevisiae deletion strains, locus YGL248W, strain PDE1, stronger effect = lower value 0.331 | [7] 0.437 | S. cerevisiae deletion strains, locus YGR135W, strain pre9, stronger effect = lower value 0.234 | [8] 0.197 | S. cerevisiae deletion strains, locus YGR252W, strain gcn5, stronger effect = lower value 0.508 | [9] 0.478 | S. cerevisiae deletion strains, locus YHR079C, strain IRE1 (second series), stronger effect = lower value 0.186 | S. cerevisiae deletion strains, locus YHR094C, strain hxt1, stronger effect = lower value 0.275 | S. cerevisiae deletion strains, locus YHR129C, strain ARP1, stronger effect = lower value 0.481 | S. cerevisiae deletion strains, locus YHR200W, strain rpn10, stronger effect = lower value 0.376 | S. cerevisiae deletion strains, locus YIL066C, strain RNR3, stronger effect = lower value 0.468 | S. cerevisiae deletion strains, locus YIL073C, strain SPO22, stronger effect = lower value 0.39 | S. cerevisiae deletion strains, locus YIL125W, strain kgd1, stronger effect = lower value 0.185 | S. cerevisiae deletion strains, locus YIR030C, strain dcg1, stronger effect = lower value 0.26 | S. cerevisiae deletion strains, locus YJL095W, strain BCK1, stronger effect = lower value 0.287 | S. cerevisiae deletion strains, locus YJL134W, strain LCB3, stronger effect = lower value 0.605 | S. cerevisiae deletion strains, locus YJL168C, strain set2, stronger effect = lower value 0.541 | S. cerevisiae deletion strains, locus YJL187C, strain SWE1 (second series), stronger effect = lower value 0.345 | [11] 0.267 | [12] 0.52 | S. cerevisiae deletion strains, locus YKL009W, strain mrt4, stronger effect = lower value 0.381 | S. cerevisiae deletion strains, locus YKL068W, stronger effect = lower value 0.433 | S. cerevisiae deletion strains, locus YKL085W, strain MDH1 (second series), stronger effect = lower value 0.214 | S. cerevisiae deletion strains, locus YKL085W, strain MDH1, stronger effect = lower value 0.214 | [30] 0.446 | S. cerevisiae deletion strains, locus YKR001C, strain vps1, stronger effect = lower value 0.189 | [13] 0.45 | S. cerevisiae deletion strains, locus YLR058C, strain SHM2, stronger effect = lower value 0.398 | S. cerevisiae deletion strains, locus YLR102C, strain apc9, stronger effect = lower value 0.28 | [16] 0.516 | S. cerevisiae deletion strains, locus YLR268W, strain sec22, stronger effect = lower value 0.174 | S. cerevisiae deletion strains, locus YLR330W, strain CHS5, stronger effect = lower value 0.388 | S. cerevisiae deletion strains, locus YLR342W, strain FKS1 (second series), stronger effect = lower value 0.573 | S. cerevisiae deletion strains, locus YLR371W, strain rom2, stronger effect = lower value 0.505 | S. cerevisiae deletion strains, locus YLR418C, strain cdc73, stronger effect = lower value 0.468 | S. cerevisiae deletion strains, locus YML016C, strain PPZ1, stronger effect = lower value 0.364 | S. cerevisiae deletion strains, locus YML032C, strain rad52, stronger effect = lower value 0.238 | S. cerevisiae deletion strains, locus YML124C, strain tub3, stronger effect = lower value 0.302 | S. cerevisiae deletion strains, locus YMR078C, strain ctf18, stronger effect = lower value 0.352 | S. cerevisiae deletion strains, locus YMR223W, strain ubp8, stronger effect = lower value 0.22 | [19] 0.619 | S. cerevisiae deletion strains, locus YNL067W, strain RPL9B, stronger effect = lower value 0.353 | [20] 0.29 | [21] 0.504 | S. cerevisiae deletion strains, locus YNL233W, strain BNI4, stronger effect = lower value 0.419 | S. cerevisiae deletion strains, locus YNL250W, strain rad50, stronger effect = lower value 0.246 | S. cerevisiae deletion strains, locus YNL271C, strain bni1, stronger effect = lower value 0.188 | S. cerevisiae deletion strains, locus YNL298W, strain CLA4, stronger effect = lower value 0.319 | S. cerevisiae deletion strains, locus YNL307C, strain MCK1, stronger effect = lower value 0.0999 | [23] 0.457 | S. cerevisiae deletion strains, locus YNR052C, strain pop2, stronger effect = lower value 0.11 | [25] 0.495 | S. cerevisiae deletion strains, locus YOL147C, strain pex11, stronger effect = lower value 0.27 | S. cerevisiae deletion strains, locus YOR061W, strain CKA2, stronger effect = lower value 0.483 | S. cerevisiae deletion strains, locus YOR069W, strain VPS5, stronger effect = lower value 0.447 | S. cerevisiae deletion strains, locus YOR136W, strain idh2, stronger effect = lower value 0.272 | S. cerevisiae deletion strains, locus YOR144C, strain elg1, stronger effect = lower value 0.352 | S. cerevisiae deletion strains, locus YOR184W, strain ser1, stronger effect = lower value 0.152 | S. cerevisiae deletion strains, locus YOR316C, strain cot1, stronger effect = lower value 0.359 | [26] 0.448 | [27] 0.571 | S. cerevisiae deletion strains, locus YPR119W, strain clb2, stronger effect = lower value 0.335 | S. cerevisiae deletion strains, locus YPR141C, strain kar3, stronger effect = lower value 0.272 | S. cerevisiae deletion strains, locus YPR163C, strain tif3, stronger effect = lower value 0.307 | S. cerevisiae deletion strains, locus YPR167C, strain met16, stronger effect = lower value 0.392 | S. cerevisiae deletion strains, strain wtn01, stronger effect = lower value 0.212 | [29] 0.351

N[C@H](C(=O)O)[C@H]1C[C@@H]1C(=O)O
inactive: S. cerevisiae deletion strains, locus YAL040C, strain CLN3, stronger effect = lower value 1.11 | S. cerevisiae deletion strains, locus YCL061C, strain MRC1 (second series), stronger effect = lower value 1.01 | S. cerevisiae deletion strains, locus YDR363W, strain ESC2, stronger effect = lower value 1.03 | S. cerevisiae deletion strains, locus YER002W, strain NOP16, stronger effect = lower value 1.01 | [7] 1.02 | [19] 1.01 | [21] 1.02 | S. cerevisiae deletion strains, locus YNL175C, strain NOP13, stronger effect = lower value 1 | S. cerevisiae deletion strains, locus YNL197C, strain WHI3, stronger effect = lower value 1.06 | S. cerevisiae deletion strains, locus YNL224C, strain SQS1, stronger effect = lower value 0.996 | S. cerevisiae deletion strains, locus YOR083W, strain WHI5 (second series), stronger effect = lower value 1.03 | [27] 1.01
